In PubChem BioAssay AID485344 (National Center for Advancing Translational Sciences (NCATS), 2010):
Where “and” joins values, the source holds several entries; their conditions need not be identical. Identical values can stand only once. The whole screen tested about 340,000 compounds, of which about 6,900 (2%) were called active. The sample as a whole holds a higher share of actives than the screen did. A number with no mark means an inactive call. No stated cut-off is given here; in the data, active means inhibition above about 30%; inactive means below that, where a call was filed.

target: D(2) dopamine receptor (Homo sapiens) (UniProt P14416); experiment: HTS Assay for Allosteric Antagonists of the Human D2 Dopamine Receptor: Primary Screen for Antagonists; conditions: HEK293 TREx D2 cells, calcium flux, dopamine EC80; at 10 µM; active compounds read high; further: 0% is about no effect
Sequence (P14416 whole entry, looked up): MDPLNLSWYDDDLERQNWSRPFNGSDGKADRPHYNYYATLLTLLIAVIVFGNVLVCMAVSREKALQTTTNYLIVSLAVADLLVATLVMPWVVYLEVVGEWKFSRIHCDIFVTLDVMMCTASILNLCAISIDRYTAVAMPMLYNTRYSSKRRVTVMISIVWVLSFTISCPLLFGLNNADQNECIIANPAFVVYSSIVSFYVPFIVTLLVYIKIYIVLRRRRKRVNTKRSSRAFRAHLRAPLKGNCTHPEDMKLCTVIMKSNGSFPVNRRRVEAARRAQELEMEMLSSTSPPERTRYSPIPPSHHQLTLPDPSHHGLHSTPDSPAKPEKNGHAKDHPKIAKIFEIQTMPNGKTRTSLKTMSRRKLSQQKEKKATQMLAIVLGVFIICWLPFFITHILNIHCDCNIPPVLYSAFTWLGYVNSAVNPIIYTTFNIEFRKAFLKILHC
In short: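 In this primary screen, negative modulation is detected by tracking calcium flux after an EC80 dopamine challenge in inducible HEK293 T-REx D2 cells preexposed to test compound for 180 s.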

Question: With `CCOC(=O)c1c(C)[nH]c(C2=NNC(=NC(C)COC)SC2)c1C` (stereo unspecified) as the compound, how does the inhibition read?
Answer: The inhibition was 36% (active).

Question: With `O=C(CCNC(=O)c1ccccc1Cl)NCc1ccco1` as the compound, how does the inhibition read?
Answer: The inhibition was -26.5%.

Question: How did the inhibition turn out when `OC(COc1ccc(F)cc1Cl)CN1CCc2ccccc2C1` (stereo unspecified) was run?
Answer: Its inhibition is 68.3% (active).

Question: With `COc1ccccc1C(=O)Nc1ccc(C)c(S(=O)(=O)N2CCCCC2)c1` as the compound, how does the inhibition read?
Answer: Its inhibition is 9.57%.

Question: How did the inhibition turn out when `CCN(CC)S(=O)(=O)c1ccc(OC)c(NC(=O)CCc2c(C)noc2C)c1` was run?
Answer: Its inhibition is 5.64%.

Question: With `CC(C)c1ccc(OCC(O)Cn2cnc3ccccc32)cc1` (stereo unspecified) as the compound, how does the inhibition read?
Answer: The inhibition was 5.76%.

Question: For `O=C(O)CSc1ccc(S(=O)(=O)N2CCCC2)cn1`, which inhibition is on record?
Answer: Its inhibition is -7.84%.

Question: How did the inhibition turn out when `CC(=O)Nc1ccc(OCC(O)CN2CCN(c3ccccc3Cl)CC2)cc1` (stereo unspecified) was run?
Answer: Its inhibition is 76.3% (active).

Question: `COc1cc(OC)c(C(=O)OCC(=O)N2CC(=O)Nc3ccccc32)cc1OC` was tested. Which inhibition did it give?
Answer: Its inhibition is -2.09%.

Question: Which inhibition does the source give for `C/C=C/c1ccc(OCCCCN2CCC(C)CC2)c(OC)c1` here?
Answer: Its inhibition is 45.6% (active).

Question: `CC1CC(C)CN(C(=O)COC(=O)c2ccc3ncsc3c2)C1` (stereo unspecified) was tested. Which inhibition did it give?
Answer: The inhibition was -13.9%.

Question: `COc1ccccc1OCCNCC(O)COc1cccc2[nH]c3ccccc3c12` (stereo unspecified) was tested. Which inhibition did it give?
Answer: The inhibition was 59.1% (active) and 51.5% (active).

Question: Which inhibition does the source give for `S=C(Nc1ccc(Br)cc1Cl)NC1CCN(Cc2ccccc2)CC1` here?
Answer: Its inhibition is 70.2% (active).

Question: With `CCCCN(C(=O)C(CCSC)N1C(=O)c2ccccc2C1=O)c1c(N)n(CCC)c(=O)[nH]c1=O` (stereo unspecified) as the compound, how does the inhibition read?
Answer: Its inhibition is -4.67%.

Question: Which inhibition does the source give for `N#Cc1ccc(C(c2nnnn2CCc2ccccc2)N2CCCCCC2)cc1` (stereo unspecified) here?
Answer: Its inhibition is -12.6%.

Question: How did the inhibition turn out when `O=C(COC(=O)CCCSc1nc2ccccc2[nH]1)Nc1ccc(Oc2ccccc2)cc1` was run?
Answer: Its inhibition is 38.2% (active).

Question: `COc1cc(NC(=O)NCC2CCN(Cc3ccc(C)cc3)CC2)cc(OC)c1OC` was tested. Which inhibition did it give?
Answer: The inhibition was 33.3% (active).

Question: For `COc1ccc([N+](=O)[O-])cc1N(CC(O)Cn1nnc2ccccc21)S(=O)(=O)c1ccc(C)cc1` (stereo unspecified), which inhibition is on record?
Answer: The inhibition was 12.1%.

Question: `Cc1[nH]c2ccccc2c1/C=N/NC(=O)CNC(=O)c1ccc2c(c1)OCO2` was tested. Which inhibition did it give?
Answer: The inhibition was -12.8%.

Question: How did the inhibition turn out when `Cc1cccc(OCC(O)Cn2c(=N)n(CCN3CCOCC3)c3ccccc32)c1` (stereo unspecified) was run?
Answer: Its inhibition is 31.7% (active).

Question: With `Cc1ccccc1NC(=O)Cc1nc(COC(=O)c2ccc(C(F)(F)F)cc2)cs1` as the compound, how does the inhibition read?
Answer: Its inhibition is 2.02%.

Question: For `Cc1cc(C)c(C#N)c(SCC(=O)N(CC(C)C)C2CCS(=O)(=O)C2)n1` (stereo unspecified), which inhibition is on record?
Answer: Its inhibition is 6.67%.

Question: With `CCCC(NCC(=O)Nc1ccccc1C(=O)NC1CC1)c1ccccc1` (stereo unspecified) as the compound, how does the inhibition read?
Answer: Its inhibition is -15.9%.

Question: With `CCC(C)[C@H]1COCCS(=O)(=O)N1Cc1ccc(C)cc1` (stereo partly specified) as the compound, how does the inhibition read?
Answer: The inhibition was 36.6% (active).

Question: Which inhibition does the source give for `CCCN(CC1CC1)C(=S)NC(=O)c1ccccc1Br` here?
Answer: The inhibition was 6.85%.

Question: For `c1ccc2cc3[nH]c(CN4CCCCC4)nc3cc2c1`, which inhibition is on record?
Answer: The inhibition was 58.4% (active).

Question: How did the inhibition turn out when `O=C(Nc1ccc(S(=O)(=O)N2CCOCC2)cc1)c1ccc2ncsc2c1` was run?
Answer: Its inhibition is 16.7%.

Question: How did the inhibition turn out when `CCCS(=O)(=O)N1CCCC(C(=O)N2CCN(c3ccccc3)CC2)C1` (stereo unspecified) was run?
Answer: Its inhibition is 6.48%.

Question: For `O=C(COc1ccc(Br)cc1F)NC1CCN(Cc2ccccc2)CC1`, which inhibition is on record?
Answer: The inhibition was 52.9% (active).

Question: With `N/C(Cc1ccc([N+](=O)[O-])cc1)=N\OC(=O)C1CCCCC1` as the compound, how does the inhibition read?
Answer: Its inhibition is 2.32%.

Question: `O=C(CCNC(=O)c1ccccc1)Nc1nc2ccccc2s1` was tested. Which inhibition did it give?
Answer: Its inhibition is 9.78%.

Question: With `Brc1ccccc1CN1CCC(Cc2ccccc2)CC1` as the compound, how does the inhibition read?
Answer: Its inhibition is 17.7%.

Question: For `CC1CC(C)CN(CC(=O)Nc2ccc(S(N)(=O)=O)cc2)C1` (stereo unspecified), which inhibition is on record?
Answer: The inhibition was -1.67%.

Question: Which inhibition does the source give for `Cc1ccc2nc(NC(=O)CSc3nc(=O)n(CCCN(C)C)c4c3CCC4)sc2c1` here?
Answer: The inhibition was 7.56%.

Question: For `Cc1ccc(S(=O)(=O)N2CCCCC2)cc1C(=O)N1CCN(CCO)CC1`, which inhibition is on record?
Answer: Its inhibition is -6.17%.

Question: For `Cc1c(NC(=O)C(C)Oc2cccc(Cl)c2)c(=O)n(-c2ccccc2)n1C` (stereo unspecified), which inhibition is on record?
Answer: The inhibition was -1.16%.

Question: How did the inhibition turn out when `Cc1cc(F)ccc1S(=O)(=O)Nc1ccc(C(=O)N(C)Cc2ccco2)cc1` was run?
Answer: The inhibition was 2.47%.

Question: With `O=[N+]([O-])c1ccc(S(=O)(=O)Nc2cccc(-c3ccc(N4CCCC4)nn3)c2)cc1` as the compound, how does the inhibition read?
Answer: The inhibition was -6.06%.

Question: For `COc1ccccc1C(=O)NC(CCSC)C(=O)N1CCN(C(C)=O)CC1` (stereo unspecified), which inhibition is on record?
Answer: Its inhibition is 17.9%.

Question: For `Cc1cc(C)cc(NC(=O)C(c2ccccc2)N2CCN(CC(=O)N3CCCC3)CC2)c1` (stereo unspecified), which inhibition is on record?
Answer: Its inhibition is 3.24%.

Question: How did the inhibition turn out when `Cc1ccc(S(=O)(=O)NCCN2CCOCC2)cc1C` was run?
Answer: Its inhibition is -3.48%.

Question: For `CC(=O)c1cc(CN2CCC(C(=O)Nc3cccc(-c4cscn4)c3)CC2)cs1`, which inhibition is on record?
Answer: The inhibition was 10.7%.

Question: For `CN(C(=O)CSc1nnc(-c2ccc3c(c2)OCO3)o1)C1CCS(=O)(=O)C1` (stereo unspecified), which inhibition is on record?
Answer: The inhibition was 8.68%.

Question: Which inhibition does the source give for `CCCCOC(=O)c1[nH]c(C)c(C(=O)OC)c1C` here?
Answer: Its inhibition is -12.8%.

Question: How did the inhibition turn out when `CC1(C)CC(=O)C=C(c2ccc(Cl)c(C(F)(F)F)c2)C1` was run?
Answer: Its inhibition is 4.19%.

Question: How did the inhibition turn out when `O=C(CCc1nnc(CCCCc2ccccc2)o1)NC(c1cccnc1)C(F)(F)F` (stereo unspecified) was run?
Answer: Its inhibition is 32.7% (active).

Question: `O=C(CNC(=O)C1COc2ccccc2O1)N/N=C/c1cc(Br)c(O)c(Br)c1` (stereo unspecified) was tested. Which inhibition did it give?
Answer: The inhibition was 7.94%.

Question: For `CCOc1ccc(C(=O)NCC(=O)N2CCN(c3ccc(C(F)(F)F)cn3)CC2)cc1`, which inhibition is on record?
Answer: The inhibition was -6.45%.

Question: `O=C(CN1CCN(c2ccccc2O)CC1)NC(=O)NCc1ccccc1` was tested. Which inhibition did it give?
Answer: Its inhibition is -6.15%.

Question: For `O=S(=O)(O)Oc1c[nH]c2ccccc12`, which inhibition is on record?
Answer: The inhibition was 19.7%.

Question: For `CCOC(=O)N1CCN(C(=O)COC(=O)c2cccc(S(C)(=O)=O)c2)CC1`, which inhibition is on record?
Answer: Its inhibition is -13.9%.

Question: For `Cc1ccc(C)c(OCCC(=O)OCC(=O)c2ccc3c(c2)NC(=O)CO3)c1`, which inhibition is on record?
Answer: The inhibition was -0.691%.

Question: How did the inhibition turn out when `Cc1ccc(CN2CCN(/N=C/c3ccco3)CC2)c(C)c1` was run?
Answer: Its inhibition is -9.84%.

Question: For `Cc1ccc(C(=O)Nc2ncccc2C)cc1S(=O)(=O)N1CCOCC1`, which inhibition is on record?
Answer: The inhibition was -29.3%.

Question: For `O=C(COC(=O)c1ccccc1SCC(=O)NC1CCCCC1)NC1CCCCC1`, which inhibition is on record?
Answer: The inhibition was -0.864%.

Question: With `O=C(COc1ccc([N+](=O)[O-])cc1)Nc1ccc(N2CCCC2)cc1` as the compound, how does the inhibition read?
Answer: The inhibition was -10.9%.

Question: Which inhibition does the source give for `CS(=O)(=O)N(CC(O)Cn1c2ccccc2c2ccccc21)c1cccc2ccccc12` (stereo unspecified) here?
Answer: The inhibition was 31.2% (active).

Question: With `COc1ccc(CNC(=O)COC(=O)c2c(C)nn(-c3ccccc3)c2C)cc1OC` as the compound, how does the inhibition read?
Answer: The inhibition was 5.14%.

Question: For `Cc1ccc(NC(=O)C(c2ccccc2)N2CCN(C(=O)c3ccco3)CC2)cc1` (stereo unspecified), which inhibition is on record?
Answer: Its inhibition is -0.875%.

Question: For `Cc1ccc(NC(=O)CN(C)C(=O)c2cccc(S(=O)(=O)N3CCCC3)c2)cc1`, which inhibition is on record?
Answer: Its inhibition is -2.36%.

Question: Which inhibition does the source give for `CC(CCc1ccccc1)NCC(O)c1cccc([N+](=O)[O-])c1` (stereo unspecified) here?
Answer: Its inhibition is 58.8% (active).
